# High-throughput results deposited in PubChem by National Center for Advancing Translational Sciences (NCATS).
# TGFb inhibitor: blocks TGF-b signaling. Potency, µM (titrated, usually from 46.1 µM), without a hit: at the top dose activity, negative = inhibition, most hits filed as inhibitors. HepG2 CAGA-GFP TGF-b/SMAD3 reporter, GFP fluorescence, 18 h; TGF-beta stimulated, 500 pg/mL final. 410,000 compounds, 1.2% hits; further: on the % scale 0 is the no-effect control and ±100 the full control effect; nearly all actives have a fitted effect of over 65% in size
#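 GFP signal (ex488/em500-530) from TGF-beta-stimulated HEPG2 CAGA-GFP cells, 500 pg/mL final, 18 h at 37 degrees C in DMEM plus 1% FBS, normalized to unstimulated and DMSO-stimulated controls.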
# ATXN2 expr inh: reduces ATXN2 reporter expression in HEK-293 cells. AID 1745845. HEK-293 ATXN2-luciferase reporter, luminescence, 24 h. 360,000 compounds, 0.72% hits. Potency, µM (highest dose often 57 µM), without a hit: at the top dose activity change, negative = inhibition, most hits filed as inhibitors; further: on the % scale 0 is the no-effect control and ±100 the full control effect; nearly all actives have a fitted effect of over 55% in size
#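 qHTS (up to 57 uM final) was run with 24 h compound exposure of reporter cells at 37 °C. Each well was multiplexed: SteadyGlo luminescence measured ATXN2-luciferase expression after a fluorogenic Gly-Phe-AFC viability readout (25 uM final).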
# VP16 counter: Gal4-VP16 reporter inhibition counter-screen; Drosophila S2 Gal4-VP16 UAS-luciferase, luminescence, 20 h; Potency, µM (titrated, usually from 53.6 µM), for inactives: top-dose activity, negative = inhibition, hits mostly inhibitors; 310,000 compounds, 3.5% hits;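 further: Gal4-VP16 expression switched on by copper sulfate through the metallothionein promoter; on the % scale 0 is the no-effect control and ±100 the full control effect; nearly all actives have a fitted effect of over 50% in size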
# RORg inh: ROR gamma (mouse) transcription inhibition; AID 2551; P51450; 310,000 compounds, 5.4% hits; Potency, µM (series often up to 53.6 µM), without a hit: at the top dose activity change, negative = inhibition, most hits filed as inhibitors; Drosophila S2 Gal4-RORgamma UAS-luciferase reporter, 20 h; further: on the % scale 0 is the no-effect control and ±100 the full control effect; nearly all actives have a fitted effect of over 60% in size
# Target sequence (P51450 whole entry, looked up, the tested form may be a part): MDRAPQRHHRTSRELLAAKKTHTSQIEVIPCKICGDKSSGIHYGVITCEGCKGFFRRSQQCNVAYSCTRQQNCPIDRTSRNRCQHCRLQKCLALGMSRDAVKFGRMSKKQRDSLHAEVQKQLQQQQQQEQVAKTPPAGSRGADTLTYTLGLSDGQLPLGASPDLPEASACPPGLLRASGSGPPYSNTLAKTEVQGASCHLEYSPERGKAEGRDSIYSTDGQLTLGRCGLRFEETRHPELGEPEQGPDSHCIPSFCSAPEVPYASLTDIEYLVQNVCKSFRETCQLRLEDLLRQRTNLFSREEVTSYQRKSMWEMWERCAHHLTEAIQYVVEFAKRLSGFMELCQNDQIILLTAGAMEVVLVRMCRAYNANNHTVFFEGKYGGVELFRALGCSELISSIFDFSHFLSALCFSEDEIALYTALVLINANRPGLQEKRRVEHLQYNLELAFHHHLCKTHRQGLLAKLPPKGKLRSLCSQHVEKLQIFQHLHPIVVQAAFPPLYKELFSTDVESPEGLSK
#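 In this cell-based reporter format, copper sulfate (700 uM final) drives Gal4–ROR gamma fusion expression from a metallothionein promoter in Drosophila Schneider cells; compounds preincubated 1 hr, reporter read after 20 hr at ambient temperature.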
# ATXN viability: cell viability loss in ATXN counter-screen | S2 cells (HEK-293 line with an ATXN2-luciferase reporter) viability, CellTiter-Fluor protease fluorescence, 24 h | Potency, µM (titrated, usually from 56.7 µM), most hits filed as cytotoxic | 400,000 compounds, 0.49% hits | AID 651635; further: nearly all actives have a fitted effect of over 40% in size
# HepG2 viability: HepG2 cytotoxicity, counter-screen for TGF-b inhibitors; HepG2 CAGA-GFP viability, ATP luminescence, 18 h; Potency, µM (doses to about 46.1 µM), for inactives: at the highest dose activity change, negative = cytotoxicity, usual class: cytotoxic; 410,000 compounds, 0.76% hits
#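 CellTiter-Glo luminescence gave cytotoxicity after 18 hours at 37 degrees C. The cells were HepG2 CAGA-GFP in 1% FBS DMEM, stimulated with 500 pg/mL TGF-beta after compound addition. %Activity was normalised to no-cell wells (complete cell-killing) and DMSO (no toxicity), and curves were fitted and classified.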
# The depositor's hits bear a star; i = inactive; ? = inconclusive; · = no result given; [ ] = dose if it differs, or a comment. An excerpt weighted towards active compounds, which were near 6.1% of everything screened. The call rests on the fitted dose curve; in most records, active means well fitted curve in the direction sought with a large enough effect; inconclusive means small, poorly fitted or top-dose-only effect, or another doubt; inactive means no such curve, though single readings can be large; an effect the other way counts as inactive or inconclusive. Potency means the concentration at half of the fitted maximal effect.
SMILES,TGFb inhibitor,ATXN2 expr inh,VP16 counter,RORg inh,ATXN viability,HepG2 viability
O=C1NC(=O)C(=Cc2ccc3nccnc3c2)S1,·,5%[25.6 µM],·,·,·,·
O=C(NC(=S)N1CCN(c2ccc([N+](=O)[O-])cc2)CC1)c1ccc(F)cc1,?,-19%,1µM*,1.1µM*,?,-9%
CCOC(=O)N1CCN(Cc2nc3cc(NC(=O)c4ccc(F)cc4)ccc3n2C(C)C)CC1,-56%,·,·,·,·,-13%
CC1=C(C(=O)OCc2ccccc2)C(c2ccc([N+](=O)[O-])cc2)NC(=O)N1CCCCCC(=O)O (stereo not given),3%,-6%,18%,10µM*,i,-10%
N#C[C@H]1C[C@H]2C[C@@H]2N1C(=O)[C@@H](N)C12CC3CC(CC(O)(C3)C1)C2,·,?,·,·,i,·
COc1ccc(OCc2nc3ccccc3n2Cc2ccc(C(C)(C)C)cc2)cc1,16µM*,56%,·,·,i,-26%
Cc1ccc(NC(=O)Cn2cc(C=O)c3ccccc32)cc1,7.9µM*,-9%,-1%,29%,i,-29%
COc1ccc(Cc2nc3ccc(C(=O)N4C[C@@H](C)O[C@@H](C)C4)cc3o2)cc1OC,-18%,13%,?,?,i,-1%
O=c1[nH]nc(SCc2ccccc2Cl)n1-c1ccc2c(c1)OCCO2,-5%,7%,-3%,-4%,i,-2%
O=C(NC(=S)Nc1ccccc1Br)c1ccc2c(c1)OCO2,0%,25%,8.9µM*,4.5µM*,i,-38%
Cc1nc2ccc(S(=O)(=O)NC(CC(C)C)C(=O)N3CCN(c4ccc(F)cc4)CC3)cc2s1 (stereo not given),-6%,-10%,·,·,i,2%
CCC(=O)N1CCN(c2ccccc2NC(=O)c2ccc([N+](=O)[O-])o2)CC1,16µM*,-32%,?,?,i,-150%
CC(=O)c1c(C)nc(Nc2nc(C)c3cc(C)ccc3n2)nc1C,?,5%[11.3 µM],?,4µM*,i,-5%
CCOC(=O)c1ccc(CN(Cc2ccccc2C)S(=O)(=O)c2ccc(C(C)(C)C)cc2)cc1,1%,·,·,·,·,1%
CCc1ccc(C2c3c(-c4cc(C)ccc4O)n[nH]c3C(=O)N2Cc2cccnc2)cc1 (stereo not given),?,?,·,·,·,20µM*
COc1ccccc1C(=O)NCCOc1ccc(C(C)(C)C)cc1,-19%,·,?,?,i,-34%
Cc1ccc(C(=O)NCCc2cccs2)cc1,5%,14µM*,5.6µM*,?,i,-3%
CC1(C)CC[C@]2(C(=O)O)CC[C@]3(C)C(=CC[C@@H]4[C@@]5(C)CC[C@H](O[C@@H]6O[C@H](C(=O)O)[C@@H](O)[C@H](O[C@@H]7OC[C@H](O)[C@H](O)[C@H]7O)[C@H]6O)C(C)(C)[C@@H]5CC[C@]43C)[C@@H]2C1,3.2µM*,11µM*,·,·,11µM*,3.5µM*
C[C@@H]1CN([C@H](C)CO)S(=O)(=O)c2ccc(-c3ccc(C#N)cc3)cc2O[C@H]1CN(C)C(=O)Nc1cc(F)ccc1F,-2%,16µM*,·,·,?,-11%
COc1ccccc1C(=O)NC(=S)N1CCc2ccccc21,8%,·,?,?,?,6%
C/C(=N\Nc1ccccn1)c1ccc2c(c1)OCO2,3%,68%,?,?,i,-25%
C/C(=N\Nc1nc2ccccc2[nH]1)c1cc2ccccc2o1,?,10%,3.5µM*,4.5µM*,·,-42%
COc1ccc(Nc2cc(C(=O)NCCCN3CCOCC3)c3ccccc3n2)c(OC)c1,0%,2%,8%,8%,?,-2%
CC(C)(C)CC(C)(C)N=C1Nc2cc(Cl)c(Cl)cc2NC12C[C@H]1CCC(=O)N3CC[C@@H](C2)[C@@H]13 (stereo not given in full),11µM*,?,·,·,·,13µM*
COc1cccc(-n2cc(C(=O)Nc3ccccc3C(N)=O)c3ccccc3c2=O)c1,-24%,·,·,·,·,-19%
SMILES,TGFb inhibitor,ATXN2 expr inh,VP16 counter,RORg inh,ATXN viability,HepG2 viability
O=C(NCC(c1ccc2c(c1)OCO2)N1CCOCC1)c1c(F)cccc1F (stereo not given),-9%,·,·,·,·,-10%
CC1=C(C(=O)Nc2ccccc2C(F)(F)F)C(c2sccc2C)NC(=S)N1 (stereo not given),-22%,20%,-2%,20µM*,i,-7%
O=C(Nc1ccc(NC(=O)c2ccco2)cc1)c1ccc2c(c1)OCO2,28%,?,?,22µM*,?,-58%
COc1ccc2[nH]cc(CCNC(=O)Nc3ccccc3)c2c1,-10%,-2%,-12%,5%,i,-16%
COc1cc(C2SC[C@H]3C(=O)N(c4ccccc4)C(=O)N23)cc(OC)c1OC (stereo not given in full),-20%,1%,·,·,i,-11%
CNC(=S)NCCc1ccc(OC)cc1,0%,5%[11.3 µM],6%,?,i,-3%
CCC(C)[C@H]1CNC(=S)N1CCc1cccc2ccccc12 (stereo not given in full),?,?,4.5µM*,2.5µM*,?,-27%
O=C(NC1=NCCS1)c1cccc2ccccc12,-20%,-21%,21%[10 µM],11µM*,i,-14%
CCOC(=O)c1c(CSCc2ccccc2)oc2ccc(O)c(CN(C)C)c12,?,?,-21%,?,?,22µM*
Brc1ccc(NC2=Nc3ccccc3CC2)cc1,1%,54%,?,?,i,-22%
CC(NC(=O)C1CCOCC1)c1nnc2n1CCN(Cc1ccc3ccccc3c1)CC2 (stereo not given),·,·,·,·,i,·
O=C(O)c1ccc(/C=N/NC(=O)c2cc(-c3cccs3)nc3ccccc23)cc1,?,26%,-9%,19%,i,2%
COc1ccc(-c2n[nH]c(=S)n2-c2ccc(C)cc2)cc1,-1%,-4%,10µM*,0.89µM*,i,-28%
COc1ccc(-c2csc(Nc3cccc(C)n3)n2)cc1,-8%,96%,?,?,i,-2%
Cn1c(SCC2CCCO2)nnc1C1CCN(Cc2ccccc2O)CC1 (stereo not given),·,·,·,·,i,·
O=C(C[C@H]1C/C=C\C[C@H](NC(=O)OCC2c3ccccc3-c3ccccc32)C(=O)O[C@H](c2ccccc2)CNC1=O)N[C@H](CO)Cc1ccccc1,16µM*,?,·,·,?,-47%
COc1cc(-c2ccccc2)[nH]c(=S)n1,-29%,3%,·,·,i,7%
CC1CCN(C(=O)/C(=C\c2cccs2)NC(=O)c2ccccc2)CC1,2%,-10%,18µM*,2.8µM*,i,6%
CCOC(=O)/C=C/c1ccc2c(c1)S(=O)(=O)N(C1CCCC1)[C@H]2CC(=O)OCC,3%,·,·,·,·,0%
C[C@@H]1OC(Oc2ccccc2-c2cc(=O)c3c(O)cc(O)c([C@@H]4O[C@H](CO)[C@@H](O)[C@H](O)[C@H]4O)c3o2)[C@H](O)[C@H](O)[C@H]1O (stereo not given in full),·,·,-4%,-17%,·,·
